From PubChem
FBPA Giardia inh = inhibitors of Giardia lamblia fructose-1,6-bisphosphate aldolase; A8B2U2; purified Giardia FBPA; Potency, µM (top dose mostly 59.6 µM), for inactives: at the top dose activity, negative = inhibition, actives largely listed as inhibitors; hit rate 0.71% among 290,000; AID 2451; note: potency is the fitted concentration of half-maximal effect; % is set by controls: 0 for no effect and ±100 for the full control effect; nearly all actives have a fitted effect of over 55% in size
Target sequence (A8B2U2 whole entry, looked up): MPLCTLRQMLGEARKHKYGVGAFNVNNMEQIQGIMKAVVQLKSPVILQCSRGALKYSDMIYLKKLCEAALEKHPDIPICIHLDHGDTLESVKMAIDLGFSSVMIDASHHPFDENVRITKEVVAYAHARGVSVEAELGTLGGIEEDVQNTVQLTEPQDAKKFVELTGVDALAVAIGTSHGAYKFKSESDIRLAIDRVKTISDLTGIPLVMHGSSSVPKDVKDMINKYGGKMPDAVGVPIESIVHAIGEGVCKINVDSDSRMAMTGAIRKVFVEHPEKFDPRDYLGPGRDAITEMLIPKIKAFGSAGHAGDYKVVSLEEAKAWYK
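40 nM FBPA preincubated 10 min at RT with compound (up to 57.5 uM final), then substrate plus GAPDH/TPI/NAD/arsenate coupling and diaphorase/resazurin added. Fluorescence read after 20 min at RT, 525/598 nm.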
Cycloheximide cs = counter-screen hit for Shiga toxin inhibitors, cycloheximide; hit rate 12% among 300,000; AID 2314; cell reporter, cycloheximide protein synthesis inhibition counterscreen; max response, %; in the data active = max response mostly above about 13%, no sharp cut-off; inactive = mostly below about 14%; note: read at 38.3 µM for the half of the compounds with a filed dose; 0% is about no effect
Pf growth 48h = P. falciparum growth inhibition at 48 hours (one generation) | P. falciparum luciferase growth in erythrocytes, 48 h | Potency, µM (titrated, usually from 28.7 µM), without a hit: at the top dose activity change, negative = inhibition, actives largely listed as inhibitors | hit rate 5.9% among 310,000 | AID 504832; note: potency is the fitted concentration of half-maximal effect; % is set by controls: 0 for no effect and ±100 for the full control effect
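A one-generation exposure of luciferase-tagged malaria parasites in RPMI 1640/Albumax erythrocyte culture, 37 C and 5% CO2. Inhibition is inferred from decreased luminescence after adding detection reagent.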
NS1 function inh = influenza NS1 inhibition; hit rate 0.4% among 270,000; AID 2326; Potency, µM (series often up to 46.1 µM), without a hit: top-dose activity, positive = more growth; calls by dose curve; note: potency is the fitted concentration of half-maximal effect; actives are rising curves; nearly all actives have a fitted effect of over 50% in size
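Read-out: OD600 growth recovery of NS1-expressing budding yeast. Cells grown overnight at 30C in -URA glucose medium, washed, resuspended and diluted 1:100 in 2% galactose assay medium, pH 6.0. Same strain lacking NS1 served as positive control.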
Pf growth 96h = P. falciparum growth inhibition at 96 hours; hit rate 6.9% among 320,000; P. falciparum luciferase reporter growth, 96 h; Potency, µM (doses to about 28.7 µM), for the others: at the highest dose activity change, negative = inhibition, usual class: inhibitors; AID 504834; note: potency is the fitted concentration of half-maximal effect; % is set by controls: 0 for no effect and ±100 for the full control effect
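Compounds incubated with erythrocytes infected by luciferase-expressing P. falciparum (2% hematocrit, 0.05% parasitemia final) for 96 hours, 37 C in 5% CO2. Growth inhibition scored as decreased luciferase luminescence.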
Shiga toxin inh = Shiga toxin inhibition. Vero cells, Shiga toxin protein synthesis inhibition reporter. inhibition, % at 38.7 µM. hit rate 9.2% among 290,000; in the data active = inhibition mostly above about 28%, no sharp cut-off; inactive = mostly below about 43%; note: 0% is about no effect
* = called active by the depositor; i = inactive; ? = inconclusive; / = no result shown; [ ] = dose if it differs, or a comment. The list is not random: actives were taken first. Their share in the collection is about 21%. Unless noted, calls come from the whole dose curve; as a rule, active = well fitted curve in the direction sought with a large enough effect; inconclusive = small, poorly fitted or top-dose-only effect, or another doubt; inactive = no such curve, though single readings can be large; an effect the other way counts as inactive or inconclusive.

SMILES | FBPA Giardia inh | Cycloheximide cs | Pf growth 48h | NS1 function inh | Pf growth 96h | Shiga toxin inh
O=C(c1ccc2snnc2c1)N1CCCC1 | 5.7% | -3.9 | 7.7% | -0.9% | ? | -7.7
COc1ccc(COC(=O)N/N=C2/C[C@@H](O)[C@@H](O)[C@@H]3[C@@H]4C(=O)N(c5cccc(Oc6ccccc6)c5)C(=O)[C@H]4CC[C@@H]23)cc1 | -0.3%[12.9 µM] | / | / | / | / | /
O=C(CSc1nc2ccccc2c(=O)n1-c1ccccc1)N/N=C/C=C/c1ccccc1[N+](=O)[O-] | 3.7% | 14.7 | 9.28µM* | / | ? | -0.4
O=C(CCN1C(=O)/C(=C/c2ccc(F)cc2)SC1=S)NCCc1ccc(O)cc1 | / | -1.9 | -23.9% | -6.7% | 83.9% | -13.6
Cc1ccc(NC(=O)C(NCc2ccccn2)c2ccccc2)cc1 (stereo unspecified) | -6.0% | 37.0* | ? | / | ? | 100.7*
CC(C)[C@@H](C(=O)N[C@@H](C(=O)O)c1ccccc1)N1C(=O)N2CCc3c([nH]c4ccccc34)[C@@]2(C)C1=O | 15.7% | -2.2 | 21.8% | ? | -7.0% | 1.6
O=c1[nH]c2ccc(S(=O)(=O)N3CCN(S(=O)(=O)c4c(F)cccc4F)CC3)cc2[nH]c1=O | / | -3.3 | / | / | / | -1.8
CC(C)(C)c1ccc(-c2noc(CCC(=O)N3CCOCC3)n2)cc1 | -27.7% | 26.1* | 451.6% | / | 7.5% | 38.5
CCC(=O)Oc1ccc(NC(=O)CSCc2ccccc2)cc1 | -3.9% | 24.9* | 38.1% | -9.2% | 26.6% | 96.4*
COc1ccc(CNCC(O)(c2ccc(Cl)cc2)c2ccc(Cl)cc2)cc1OC | 4.0% | -3.5 | 2.08µM* | -6.8% | 1.47µM* | -21.9
O=C(NC(=S)Nc1cccc(F)c1)c1cccc([N+](=O)[O-])c1 | ? | 19.7* | -32.4% | -3.6% | 38.2% | 67.0*
CCOC(=O)CC1C(=O)NCCN1C(=O)c1cccc(OC)c1 (stereo unspecified) | 11.7% | -1.7 | 4.9%[0.00184 µM] | 3.5% | 21.0% | -4.0
CCn1cc(C(=O)O)c(=O)c2cnc(N3CCN(C(=S)Nc4ccccc4Cl)CC3)nc21 | -12.8% | 2.0 | 0.37µM* | -1.7% | 0.828µM* | 16.6
O=[N+]([O-])c1ccc(N2CCN(C(=S)Nc3cccc(F)c3)CC2)cc1 | -4.7% | -3.6 | 3.29µM* | 0.9% | -14.4% | -3.3
CC(=O)N1CCN(c2ccc(NC(=O)c3ccc(Br)o3)cc2Cl)CC1 | -27.4% | 27.6* | ? | -7.9% | ? | 27.2
COc1cc(C(=O)NCCC(=O)NC(C)CCc2ccccc2)cc(OC)c1OC (stereo unspecified) | / | -5.2 | ? | -6.9% | -0.9% | 9.4
Cc1noc2ncc(C(=O)c3cc(F)ccc3O)cc12 | 12.3% | -1.1 | / | -5.6% | 8.28µM* | 9.0
C[C@@H](O)C1NC(=O)[C@H](CCCCN)NC(=O)c2cc([N+](=O)[O-])cc(I)c2OCC[C@@H](C(N)=O)NC1=O (stereo partly specified) | 6.6% | -1.5 | 17.7% | -2.0% | -0.2% | -13.0
C#CC[N+]1(CC#Cc2cccc(C)c2)CCCCC1 | 4.5% | -3.3 | 1.47µM* | / | -12.1% | 18.2
CCCCCCCCCCN1CCOCCOCCN(CCCCCCCCCC)CCOCCOCC1 | 2.1% | -2.4 | / | / | / | -1.6
C(=C\c1nccc2c1[nH]c1ccccc12)/c1ccccc1 | -16.7% | 32.9* | 1.85µM* | -43.4% | 2.62µM* | 85.0*
O=c1[nH]c(=O)n(Cc2ccco2)c(O)c1C=NC1CC1 | 0.9% | -4.6 | 5.9% | 3.0% | 22.6% | 12.7
O=C(O)/C=C/C(=O)NNC(=O)c1ccc(Cl)cc1Cl | -5.1% | 27.0* | ? | 12.6% | -0.4% | 58.4*
CCOC(=O)[C@H]1[C@H]2COc3cc(OC)ccc3[C@@H]2N2C(=O)c3cc(F)ccc3NC(=O)[C@@]12C | / | / | 9.28µM* | / | 10.4µM* | /
O=C(Oc1ccccc1)N1CCC2(CCCN(c3ccccn3)C2)CC1 | 4.5% | / | / | / | / | /
SMILES | FBPA Giardia inh | Cycloheximide cs | Pf growth 48h | NS1 function inh | Pf growth 96h | Shiga toxin inh
COc1cccc(/C=N/Nc2ncnc3c2ncn3Cc2ccccc2)c1O | -2.2% | -1.8 | 1.85µM* | ? | 2.33µM* | -4.8
CCCCN(CCCC)/C(N)=N/c1nc(C)cc(C)n1 | 0.8% | -2.3 | -18.5% | -1.5% | ? | -23.3
CCSc1nsc(NC(=O)Nc2cccc(OC)c2)n1 | -5.1% | 28.9* | ? | -14.6% | ? | /
COc1ccc(OC)c(CCNC(=O)Cn2cccc2C(=O)c2ccccc2)c1 | -1.1% | -1.3 | 4.8% | -3.2% | 20.1% | -9.7
FC(F)(F)c1ccccc1-c1ccc2ncnc(N3CCOCC3)c2c1 | -1.3% | / | / | / | / | /
Cc1ccc(S(=O)(=O)c2nc(S(C)(=O)=O)sc2N2CCCCC2C)cc1 (stereo unspecified) | / | 1.6 | ? | -7.0% | ? | -9.7
COc1cccc(OCc2cc(/C=N/NC(=O)c3ccn[nH]3)ccc2OC)c1 | 1.0% | 49.6* | 63.0% | 9.0% | 76.9% | 70.8*
Cc1ccnn1CCC(=O)N1CCCC(Nc2ccc(F)c(F)c2)C1 (stereo unspecified) | -10.3% | -1.7 | 0.0% | ? | 11.7µM* | 17.4
CC1(OC(=O)CCc2ccccc2)C(=O)C=C2C=C(c3ccc(C#N)cc3)N(CC3CC3)C=C2C1=O (stereo unspecified) | ? | -4.7 | ? | 4.0% | -0.8% | -1.8
COc1ccc2c(c1)CCc1cn3nc(C)cc3nc1-2 | 17.7µM* | 0.7 | ? | -2.9% | ? | 4.1
Clc1ccc(-c2nnc(-c3ccccc3)o2)cn1 | -8.5% | 11.3* | 45.2% | -2.7% | 34.0% | 7.2
O=C1C[C@@H](c2ccc(O)cc2)Oc2cc(O[C@@H]3O[C@H](CO)[C@@H](O)[C@H](O)[C@H]3O)cc(O)c21 | 5.8% | 6.7 | / | / | / | -3.5
O=C(Nc1ccc2ccccc2c1)c1cc(F)c(F)cc1Cl | 6.3% | 47.3* | 202.6% | 14.2% | 0.0% | 109.6*
CCSc1nc(NCCN(C)C)c2c3c(sc2n1)COC(C)(CC)C3 (stereo unspecified) | 5.7% | 29.7* | 3.29µM* | 2.0% | 11.7µM* | -10.5
CCOC(=O)N/N=C\c1sccc1C | -2.4% | 8.2 | 9.7% | 9.2% | -1.9% | 14.8
COc1ccc2cc(C(=O)c3ccccc3)c(=O)oc2c1 | -2.6% | 45.1* | 73.7% | -99.1% | 127.8% | 93.7*
COc1ccc(C2CC(c3cccs3)=NN2C(=O)c2ccccc2)cc1OC (stereo unspecified) | -0.3% | 2.4 | / | -1.0% | 0.415µM* | -4.3
CCc1ccccc1Nc1nn2c(=O)c3ccc(C(=O)NCc4cccs4)cc3nc2s1 | / | / | 9.28µM* | / | 8.28µM* | /
CN(C)/C=C(\C#N)C(=O)Nc1ccc(F)c(Cl)c1 | 4.0% | 24.0* | 145.2% | 3.3% | 189.3% | 52.2*
O=C(NC1CCCC1)C1CCN(C(=O)c2ccc(-c3ccccc3)cc2)CC1 | 2.9% | 6.1 | ? | -6.7% | 11.9% | -3.1
CCOc1ccccc1NC(=O)C(OC(=O)c1cnccn1)c1ccccc1 (stereo unspecified) | / | / | -13.5% | / | -4.3% | /
COc1ccc(C(=O)N2CCC3(CC2)CN(CC(C)C)C3)cc1 | 0.9% | / | / | / | / | /
